# Measurements published in article PMC7862700, “An all-to-all approach to the identification of sequence-specific readers for epigenetic DNA modifications on cytosine”.
# Key:
# Test in all cases: DAPPL (digital affinity profiling via proximity ligation, sequencing); 10 mM Tris-HCl pH 7.5, 50 mM NaCl, 1 mM DTT, 4% glycerol, room temperature, 30 min; GST-TFs on glutathione beads, 16-mer random dsDNA library, 0.1% formaldehyde crosslink after washing; high values mean tight binding
# Details in all cases: protein: recombinant; tags: N-terminal GST; dsDNA, one strand shown
# [1] = target: T1, ELK1 (Homo sapiens, UniProt P19419 1-428)
# T1 sequence: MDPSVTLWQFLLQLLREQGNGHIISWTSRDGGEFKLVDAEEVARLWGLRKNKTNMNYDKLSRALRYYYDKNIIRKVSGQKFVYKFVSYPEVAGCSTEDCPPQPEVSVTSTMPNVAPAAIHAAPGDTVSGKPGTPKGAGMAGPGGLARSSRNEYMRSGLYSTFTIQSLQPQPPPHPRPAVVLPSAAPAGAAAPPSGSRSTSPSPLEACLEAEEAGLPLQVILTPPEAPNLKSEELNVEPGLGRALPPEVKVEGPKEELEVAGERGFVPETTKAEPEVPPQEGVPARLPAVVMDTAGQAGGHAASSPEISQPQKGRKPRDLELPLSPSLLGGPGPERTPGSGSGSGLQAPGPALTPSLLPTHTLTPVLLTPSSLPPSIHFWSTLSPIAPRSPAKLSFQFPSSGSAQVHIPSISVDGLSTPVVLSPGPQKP
# Summary of the method: (§1)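 Pools were built from human transcription factors expressed in yeast as GST fusions, captured on glutathione beads and DNA-barcoded, along with a tag-only sample. Incubation with 200 nmole of a 16-mer random double-stranded DNA library lasted 30 min at room temperature in Tris/NaCl/DTT/glycerol buffer, and was followed by washing, 0.1% formaldehyde crosslinking, proximity ligation, PCR amplification and Illumina NextSeq500 sequencing. Binding signal is the quotient of each hexamer's read frequency for a factor and its frequency for the tag-only sample.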
# [2] = target: T2, GABPA (Homo sapiens, UniProt Q06546 1-454)
# T2 sequence: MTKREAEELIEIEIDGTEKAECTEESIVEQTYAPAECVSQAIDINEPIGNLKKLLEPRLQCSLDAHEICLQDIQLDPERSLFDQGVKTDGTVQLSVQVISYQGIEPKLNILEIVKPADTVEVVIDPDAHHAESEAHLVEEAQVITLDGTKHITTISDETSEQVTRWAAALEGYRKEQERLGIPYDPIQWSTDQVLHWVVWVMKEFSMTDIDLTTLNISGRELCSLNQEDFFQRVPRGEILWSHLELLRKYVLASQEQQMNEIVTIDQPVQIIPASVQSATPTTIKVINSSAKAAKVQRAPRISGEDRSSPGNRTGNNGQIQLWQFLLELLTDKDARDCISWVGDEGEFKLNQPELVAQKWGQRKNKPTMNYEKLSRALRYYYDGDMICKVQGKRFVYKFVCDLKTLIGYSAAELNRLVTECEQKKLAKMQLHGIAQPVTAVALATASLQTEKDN
# Summary of the method: as §1
# [3] = target: T3, ERG (Homo sapiens, UniProt P11308 1-479)
# T3 sequence: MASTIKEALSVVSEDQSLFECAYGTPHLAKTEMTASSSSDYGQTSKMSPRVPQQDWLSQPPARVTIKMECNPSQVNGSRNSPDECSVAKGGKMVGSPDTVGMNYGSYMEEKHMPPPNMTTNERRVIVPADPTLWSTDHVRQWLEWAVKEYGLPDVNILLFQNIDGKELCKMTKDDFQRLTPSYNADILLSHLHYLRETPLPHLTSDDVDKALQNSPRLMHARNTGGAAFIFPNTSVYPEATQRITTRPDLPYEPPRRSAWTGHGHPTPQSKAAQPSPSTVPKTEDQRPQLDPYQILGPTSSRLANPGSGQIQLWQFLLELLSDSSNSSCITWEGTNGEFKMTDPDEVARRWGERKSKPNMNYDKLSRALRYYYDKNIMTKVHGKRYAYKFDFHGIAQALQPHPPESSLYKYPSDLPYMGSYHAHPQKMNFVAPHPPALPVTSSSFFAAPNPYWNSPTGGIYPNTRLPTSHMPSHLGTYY
# Summary of the method: as §1
# [4] = target: ELF1 (Homo sapiens, UniProt P32519 1-619)
# Chain of ELF1 (P32519 whole entry): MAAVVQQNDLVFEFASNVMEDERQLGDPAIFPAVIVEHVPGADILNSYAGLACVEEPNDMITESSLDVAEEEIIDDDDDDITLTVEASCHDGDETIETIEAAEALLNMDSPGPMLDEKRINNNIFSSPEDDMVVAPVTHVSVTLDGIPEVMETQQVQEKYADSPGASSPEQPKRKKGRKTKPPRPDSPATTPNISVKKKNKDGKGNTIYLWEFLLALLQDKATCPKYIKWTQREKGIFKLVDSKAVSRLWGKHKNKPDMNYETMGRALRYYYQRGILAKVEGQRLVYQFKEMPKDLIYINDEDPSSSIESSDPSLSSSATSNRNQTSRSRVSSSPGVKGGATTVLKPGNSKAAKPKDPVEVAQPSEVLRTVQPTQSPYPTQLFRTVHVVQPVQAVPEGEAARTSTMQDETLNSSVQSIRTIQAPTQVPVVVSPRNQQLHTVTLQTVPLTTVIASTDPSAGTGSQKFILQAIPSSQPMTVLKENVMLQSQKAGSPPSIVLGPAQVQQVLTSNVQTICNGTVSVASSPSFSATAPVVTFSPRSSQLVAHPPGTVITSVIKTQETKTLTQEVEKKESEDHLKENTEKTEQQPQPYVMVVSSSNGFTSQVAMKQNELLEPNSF
# Summary of the method: as §1
# [5] = target: T4, EHF (Homo sapiens, UniProt Q9NZC4 1-300)
# T4 sequence: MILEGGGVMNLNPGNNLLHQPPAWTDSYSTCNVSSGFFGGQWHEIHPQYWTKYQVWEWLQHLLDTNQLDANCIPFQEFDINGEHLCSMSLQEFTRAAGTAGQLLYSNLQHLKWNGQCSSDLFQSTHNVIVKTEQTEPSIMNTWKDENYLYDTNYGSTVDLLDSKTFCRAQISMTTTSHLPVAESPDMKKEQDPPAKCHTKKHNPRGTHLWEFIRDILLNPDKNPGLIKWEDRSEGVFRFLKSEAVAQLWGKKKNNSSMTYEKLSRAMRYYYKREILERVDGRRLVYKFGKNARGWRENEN
# Summary of the method: as §1
# [6] = target: SPIB (Homo sapiens, UniProt Q01892 1-262)
# Chain of SPIB (Q01892 whole entry): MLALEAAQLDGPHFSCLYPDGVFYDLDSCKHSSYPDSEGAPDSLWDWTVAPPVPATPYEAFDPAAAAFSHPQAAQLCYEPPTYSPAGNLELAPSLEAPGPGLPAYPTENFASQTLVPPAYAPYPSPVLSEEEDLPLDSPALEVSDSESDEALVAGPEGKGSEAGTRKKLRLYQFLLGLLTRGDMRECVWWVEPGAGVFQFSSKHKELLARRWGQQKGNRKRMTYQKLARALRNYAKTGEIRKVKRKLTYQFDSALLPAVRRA
# Summary of the method: as §1
# [7] = target: T5, FEV (Homo sapiens, UniProt Q99581 1-238)
# T5 sequence: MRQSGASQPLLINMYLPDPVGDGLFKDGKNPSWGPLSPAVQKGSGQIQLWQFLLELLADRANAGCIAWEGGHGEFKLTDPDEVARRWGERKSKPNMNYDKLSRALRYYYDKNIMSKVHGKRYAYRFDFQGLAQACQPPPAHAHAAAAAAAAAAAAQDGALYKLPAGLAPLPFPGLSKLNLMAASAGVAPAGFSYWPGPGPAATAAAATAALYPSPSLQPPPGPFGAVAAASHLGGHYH
# Summary of the method: as §1
# [8] = target: ETV5 (Homo sapiens, UniProt P41161 1-510)
# Chain of ETV5 (P41161 whole entry): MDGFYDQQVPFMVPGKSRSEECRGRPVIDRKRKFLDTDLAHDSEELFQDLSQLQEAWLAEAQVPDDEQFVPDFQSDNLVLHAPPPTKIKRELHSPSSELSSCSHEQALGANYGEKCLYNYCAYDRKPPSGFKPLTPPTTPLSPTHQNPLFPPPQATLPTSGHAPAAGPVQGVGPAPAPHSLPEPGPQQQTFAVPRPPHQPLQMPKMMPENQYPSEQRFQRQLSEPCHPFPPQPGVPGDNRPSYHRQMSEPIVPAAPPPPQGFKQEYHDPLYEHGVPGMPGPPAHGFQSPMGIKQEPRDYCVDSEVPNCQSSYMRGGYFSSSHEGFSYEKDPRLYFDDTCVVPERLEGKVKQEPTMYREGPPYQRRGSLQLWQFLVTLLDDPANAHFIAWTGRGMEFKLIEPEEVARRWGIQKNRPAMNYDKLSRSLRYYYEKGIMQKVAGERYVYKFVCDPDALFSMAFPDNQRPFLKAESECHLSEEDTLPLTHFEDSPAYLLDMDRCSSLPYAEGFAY
# Summary of the method: as §1
# [9] = target: ELF4 (Homo sapiens, UniProt Q99607 1-663)
# Chain of ELF4 (Q99607 whole entry): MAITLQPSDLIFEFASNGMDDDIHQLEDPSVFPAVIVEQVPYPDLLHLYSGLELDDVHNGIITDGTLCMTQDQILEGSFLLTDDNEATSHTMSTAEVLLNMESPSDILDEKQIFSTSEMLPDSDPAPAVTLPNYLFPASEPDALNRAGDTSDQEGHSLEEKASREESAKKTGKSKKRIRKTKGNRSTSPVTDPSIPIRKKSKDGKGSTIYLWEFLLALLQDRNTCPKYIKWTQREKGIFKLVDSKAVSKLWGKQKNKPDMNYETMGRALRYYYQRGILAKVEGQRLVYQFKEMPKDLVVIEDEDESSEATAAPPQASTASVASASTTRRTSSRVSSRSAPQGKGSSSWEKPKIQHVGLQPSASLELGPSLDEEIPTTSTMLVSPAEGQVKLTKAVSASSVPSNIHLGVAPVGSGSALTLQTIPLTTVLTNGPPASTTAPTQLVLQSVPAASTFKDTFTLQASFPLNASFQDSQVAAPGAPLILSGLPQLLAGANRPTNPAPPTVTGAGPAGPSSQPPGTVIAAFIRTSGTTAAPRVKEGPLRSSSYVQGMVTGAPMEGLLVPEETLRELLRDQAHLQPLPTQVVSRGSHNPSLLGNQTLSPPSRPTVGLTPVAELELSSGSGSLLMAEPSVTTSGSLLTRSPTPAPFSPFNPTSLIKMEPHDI
# Summary of the method: as §1
# [10] = target: T6, ELK4 (Homo sapiens, UniProt P28324-2 1-405)
# T6 sequence: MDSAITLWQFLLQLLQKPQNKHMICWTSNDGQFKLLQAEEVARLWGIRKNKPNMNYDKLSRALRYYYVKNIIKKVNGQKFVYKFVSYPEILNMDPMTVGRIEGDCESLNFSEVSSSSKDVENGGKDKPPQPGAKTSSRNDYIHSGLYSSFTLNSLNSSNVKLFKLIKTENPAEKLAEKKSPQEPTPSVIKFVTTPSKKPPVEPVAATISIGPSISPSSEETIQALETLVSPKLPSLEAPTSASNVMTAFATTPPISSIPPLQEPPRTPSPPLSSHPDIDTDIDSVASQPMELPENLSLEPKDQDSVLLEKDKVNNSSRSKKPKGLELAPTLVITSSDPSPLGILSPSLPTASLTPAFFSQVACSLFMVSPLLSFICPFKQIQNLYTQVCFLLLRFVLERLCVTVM
# Summary of the method: as §1
sequence,measurement,setting,value
GTTGAC,binding signal,[1],"1.03 fold enrichment (6-mer frequency, TF over GST control)"
same,binding signal,[2],"1.19 fold enrichment (6-mer frequency, TF over GST control)"
same,binding signal,[3],"1.22 fold enrichment (6-mer frequency, TF over GST control)"
same,binding signal,[4],"1.2 fold enrichment (6-mer frequency, TF over GST control)"
same,binding signal,[5],"1.17 fold enrichment (6-mer frequency, TF over GST control)"
same,binding signal,[6],"1.22 fold enrichment (6-mer frequency, TF over GST control)"
same,binding signal,[7],"1.18 fold enrichment (6-mer frequency, TF over GST control)"
same,binding signal,[8],"1.01 fold enrichment (6-mer frequency, TF over GST control)"
same,binding signal,[9],"1.15 fold enrichment (6-mer frequency, TF over GST control)"
same,binding signal,[10],"1.25 fold enrichment (6-mer frequency, TF over GST control)"
